We go through 51 compounds from ChEMBL document CHEMBL3988442, “University of Dundee, Small-Polar-MMV Screening Library” (2021).

SMILES strings stand for the structures.

The target in experiment [1] is T1, Aspartate--tRNA(Asp/Asn) ligase (Mycobacterium tuberculosis (strain ATCC 25618 / H37Rv)) (UniProt P9WFW3). Also: in the data most compounds retested in dose-response had high values.
T1 sequence (whole entry): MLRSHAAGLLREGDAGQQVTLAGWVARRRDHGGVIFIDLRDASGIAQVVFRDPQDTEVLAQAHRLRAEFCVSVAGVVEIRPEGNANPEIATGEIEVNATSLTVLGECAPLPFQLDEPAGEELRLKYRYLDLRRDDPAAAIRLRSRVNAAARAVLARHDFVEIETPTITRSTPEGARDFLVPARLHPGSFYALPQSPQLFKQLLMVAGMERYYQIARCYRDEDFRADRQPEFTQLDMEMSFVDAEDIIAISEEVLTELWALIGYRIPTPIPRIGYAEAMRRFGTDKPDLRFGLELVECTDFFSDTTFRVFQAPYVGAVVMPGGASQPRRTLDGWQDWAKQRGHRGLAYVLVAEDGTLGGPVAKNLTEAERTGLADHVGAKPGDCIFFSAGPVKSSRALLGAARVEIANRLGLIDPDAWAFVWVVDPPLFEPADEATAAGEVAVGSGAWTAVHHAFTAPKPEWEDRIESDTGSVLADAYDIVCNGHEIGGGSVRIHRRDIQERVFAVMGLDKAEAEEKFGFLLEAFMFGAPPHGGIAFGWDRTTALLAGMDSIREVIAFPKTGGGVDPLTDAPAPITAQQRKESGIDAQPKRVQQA
As to the kind of experiment: Assay for Asp RNA synthetase-1 from Mycobacterium tuberculosis. Format: functional. Also noted: scale not given: direction of the effect not stated beside the values. As to conditions: 30 µM.

The target of experiment [2] is Shiga toxin 2 (Escherichia coli O157:H7) (UniProt P09385+P09386). As to the kind of experiment: E. coli 0.157:H7 Shiga Toxin SOP - stx2 screening assay. It counts as functional. Also noted: scale not given: direction of the effect not stated beside the values. The conditions noted are these: 30 µM.

As to `NS(=O)(=O)N1CCc2ccc(NC(=O)Cc3ccc(F)cc3)cc21`, the Percent Effect was -5.84% in experiment [1] and -15% in experiment [2].

As to `Cc1cc(C[S+]([O-])CC(=O)NCC(C)C)no1` (configuration not stated), the results for the Percent Effect in experiment [1] and in experiment [2] were -2.03% and 4.91%, respectively.

As for `Cn1ccnc1CN(CCCO)C1CCCc2ccccc21` (configuration not stated), the Percent Effect in experiment [1] amounted to 3.32%; in experiment [2], 8.83%.

Regarding `CN1CCc2c(C#N)c(NCc3ccco3)n3cnnc3c2C1`, the Percent Effect in experiment [1] is 6.08%; in experiment [2], -1.51%.

In the case of `CC(C)(C)NC(=O)CN1CCN(C(=O)Nc2ccc(F)cc2F)CC1`, the Percent Effect is -2.94% in experiment [1] and -44.1% in experiment [2].

As to `CN1CCC(Oc2ccc(NC(=O)c3ccccc3Br)cc2)CC1`, the Percent Effect was -0.921% in experiment [1] and -69.6% in experiment [2].

With `CCc1n[nH]c(C2CN(C(=O)Cn3ccccc3=O)CCO2)n1` (configuration not stated), the Percent Effect was 0.8% in experiment [1] and -58% in experiment [2].

Regarding `CC(=O)Nc1ccc(CNC2CC(=O)N(Cc3cccc(F)c3)C2)cc1` (configuration not stated), the values for the Percent Effect in experiment [1] and in experiment [2] were -2.06% and -10.3%, respectively.

As to `COc1ccc(F)cc1C(C)NC(=O)c1nnc(C)s1` (configuration not stated), the Percent Effect in experiment [1] is 1.79%; in experiment [2] it was -5.21%.

In the case of `CN(C)c1ccc(CNC(=O)c2ccc(Cl)cc2F)cc1`, the Percent Effect in experiment [1] was -7.82%; in experiment [2], 0.494%.

Regarding `CS(=O)(=O)NC1CCCN(C(=O)NCc2cccnc2)C1` (configuration not stated), the values for the Percent Effect in experiment [1] and in experiment [2] were -0.548% and 26.7%, respectively.

With `CN(C)S(=O)(=O)N1CCC[C@]2(C[C@@H](Oc3ccccn3)CO2)C1`, the Percent Effect in experiment [1] was 3.16%; in experiment [2], -10.1%.

As for `Cc1cc(C)c(CNC(=O)NCCOc2ccc3c(c2)CCC3)c(=O)[nH]1`, the Percent Effect in experiment [1] was -2.17%; in experiment [2], 15%.

In the case of `Cc1cc(=O)n2ncnc2n1CC(O)c1ccccc1Cl` (configuration not stated), the Percent Effect in experiment [1] was -0.03%; in experiment [2], -19.6%.

With `O=C(Nc1cccc(CN2CCOC2=O)c1)N1CCSCC1`, the values for the Percent Effect in experiment [1] and in experiment [2] were -4.15% and -52.5%, respectively.

For the compound `c1coc(CN2CCCC3(COCCN(Cc4c[nH]nn4)C3)C2)c1` (configuration not stated), the Percent Effect in experiment [1] turned out to be 2.45%; in experiment [2] it was 4.89%.

Consider `COc1ccc2cc(C3CN(C(=O)C4CCOCC4)CCO3)ccc2c1` (configuration not stated), for which the Percent Effect in experiment [1] was 0.234%; in experiment [2] it was 7.44%.

Regarding `CCc1cc(C(=O)N2CCCC2c2nc(C)c(F)c(O)n2)on1` (configuration not stated), the Percent Effect in experiment [1] is 2.22%; in experiment [2] it was -57%.

Regarding `CSc1ccccc1CN1CCCn2nc(CNC(=O)N(C)C)cc2C1`, the Percent Effect in experiment [1] was 2.53%; in experiment [2], -34.2%.

As for `Cc1nccn1CC1CCCN1S(=O)(=O)Cc1ccon1` (configuration not stated), the Percent Effect is -2.34% in experiment [1] and -23.9% in experiment [2].

Turning to `c1ccc(Cn2cncn2)c(CNCC2CNc3ccnn3C2)c1` (configuration not stated), the Percent Effect in experiment [1] is 0.425%; in experiment [2], -35.2%.

For the compound `CN(C)C(CNC(=O)NCCc1cccc(O)c1)c1ccco1` (configuration not stated), the Percent Effect in experiment [1] is 2.5%; in experiment [2], -5.55%.

For `Cc1cnn(CC2CN(c3ncnc4ccccc34)CCO2)c1` (configuration not stated), the Percent Effect was -7% in experiment [1] and 6.94% in experiment [2].

As for `Nc1nccc(NCc2cc3n(n2)CCCN(C(=O)C2CCC2)C3)n1`, the Percent Effect was determined as 0.0228% in experiment [1] and 1.54% in experiment [2].

Turning to `CCc1cccc(OCC(=O)N2CCCC(n3cncn3)C2)c1` (configuration not stated), the Percent Effect in experiment [1] was -0.88%; in experiment [2] it was 26%.

On to `Cc1ccc(NC(=O)NCCCc2n[nH]c(N)c2C#N)cc1`, for which the results for the Percent Effect in experiment [1] and in experiment [2] were 1.26% and -18.4%, respectively.

As for `CC(CC#N)NC(=O)c1cc(Br)c2c(c1)OCCO2` (configuration not stated), the Percent Effect in experiment [1] is -8.16%; in experiment [2], -5.44%.

For `CC(C)c1noc(C(C)N2CCN(Cc3ccco3)CC2)n1` (configuration not stated), the Percent Effect in experiment [1] is 0.141%; in experiment [2], 13.9%.

Take `CCOc1ccccc1C(=O)N1CCCC1c1ncc2c(n1)CCNC2` (configuration not stated): the Percent Effect in experiment [1] is -3.07%; in experiment [2], 48.2%.

In the case of `COCc1nn(C(C)C)c2c1CCN(Cc1cccs1)C2`, the Percent Effect in experiment [1] was -2.9%; in experiment [2], 18.3%.

As to `O=C(c1cnoc1)N1CCC[C@]2(C[C@@H](OCc3ccccn3)CO2)C1`, the Percent Effect in experiment [1] is -4.58%; in experiment [2] it was -20.4%.

Consider `Cc1ncsc1-c1nnc(C2CCN(Cc3ccc(F)cc3)CC2)o1`, for which the values for the Percent Effect in experiment [1] and in experiment [2] were 4.24% and -43.6%, respectively.

`CC(C)c1nccn1C1CCCN(C(=O)c2cnn(C)c2C2CC2)C1` (configuration not stated): the values for the Percent Effect in experiment [1] and in experiment [2] were -1.74% and 28.9%, respectively.

For the compound `O=c1cc2c(nn1CN1CCOCC1)CCC2`, the Percent Effect in experiment [1] is 2.64%; in experiment [2], -10.5%.

Turning to `O=S(=O)(Cc1ccccc1)N1CCCn2cnc(CN3CCCC3)c2C1`, the Percent Effect in experiment [1] is 16%; in experiment [2] it was -5.12%.

Consider `O=c1[nH]c2c(c(=O)n1C1CCCCC1)CCC2Nc1ccccc1Cl` (configuration not stated), for which the Percent Effect in experiment [1] is 4.33%; in experiment [2] it was -5.14%.

Turning to `COC(=O)C(NC(=O)c1ccco1)c1cc(F)ccc1F` (configuration not stated), the values for the Percent Effect in experiment [1] and in experiment [2] were -3.92% and 7.37%, respectively.

Regarding `CC(C)[C@H](NC(=O)NC1CCS(=O)(=O)C1)C(=O)Nc1cccnc1` (some centres not stated), the Percent Effect in experiment [1] is -0.929%; in experiment [2] it was -52.8%.

With `CC(C)CN(Cc1nc2c(cnn2C)c(=O)[nH]1)C(C)C`, the Percent Effect in experiment [1] was -2.77%; in experiment [2], 0.929%.

With `CC(=O)NCC(=O)N1CCN(CC2CC2)c2ncccc2C1`, the figures for the Percent Effect in experiment [1] and in experiment [2] were -4.63% and -0.0207%, respectively.

`COC[C@@]12CCO[C@@H]1CCN(C(=O)COc1ccccc1OC)C2`: the Percent Effect in experiment [1] worked out at 4.72%; in experiment [2], 19.5%.

For `CC(NC(=O)NCCOc1ccc(F)c(F)c1)c1nncn1C` (configuration not stated), the Percent Effect in experiment [1] is -4.5%; in experiment [2], 27.5%.

For the compound `CN(C)C(=O)CNC(=O)CCn1ncc2c(Cl)cccc21`, the Percent Effect in experiment [1] was -0.813%; in experiment [2], -27.9%.

With `Cc1ccccc1-c1cc(C(=O)NCCN2CCCS2(=O)=O)[nH]n1`, the figures for the Percent Effect in experiment [1] and in experiment [2] were -2.39% and -11.4%, respectively.

For `Cc1ccc(NC2CCN(C(=O)CN(C)C3CC3)CC2)nn1`, the values for the Percent Effect in experiment [1] and in experiment [2] were -0.538% and -2.23%, respectively.

Regarding `c1ccc(CN2CCCC2Cn2cncn2)nc1` (configuration not stated), the Percent Effect in experiment [1] is 3.85%; in experiment [2], -7.85%.

For `Cc1ccc(NC2CCN(C(=O)CCNS(C)(=O)=O)CC2)nn1`, the Percent Effect is -2.45% in experiment [1] and -0.275% in experiment [2].

`COc1ccc(CN2C[C@@H](N(C)Cc3ccco3)[C@H]3OCCC[C@H]32)cc1`: the results for the Percent Effect in experiment [1] and in experiment [2] were 0.632% and 4.78%, respectively.

In the case of `O=C(CCc1ccccn1)N1CCc2cc(Cl)cc(Cl)c2C1`, the figures for the Percent Effect in experiment [1] and in experiment [2] were 15.8% and -69.6%, respectively.

Turning to `COCC(=O)N1CC[C@@H](N2CCOCC2)[C@@H]1Cc1ccccc1`, the Percent Effect in experiment [1] is 9.38%; in experiment [2], -28.8%.

As for `CC(C)Cc1ccc(S(=O)(=O)Nc2ccc(=O)n(C)c2)cc1`, the Percent Effect in experiment [1] is 30.2%; in experiment [2] it was -23.8%.
